Reference: PubChem BioAssay AID602281 (The Scripps Research Institute Molecular Screening Center, 2012)
The campaign covered roughly 360,000 compounds. About 2,900 (0.81%) were called active. The full list was thinned out, with actives kept by preference. Values without a mark were called inactive.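 Rule for the calls: active = inhibition above the mean inhibition across every tested compound plus 3 SD (cut at about 22% in these data); inactive = the rest.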

target: Perilipin-5 (Homo sapiens) + 1-acylglycerol-3-phosphate O-acyltransferase ABHD5 (Homo sapiens) (UniProt Q00G26+Q8WTS1); test: blockers of ABHD5 binding to perilipin-5 – cell lysate, split luciferase complementation, luminescence, primary screen (AID 602281);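 note: 0% = DMSO only wells and the 100% control is not disclosed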; conditions: Split G. princeps luciferase complementation, 4 h, at 4 µM, active compounds read high
Sequence (Q00G26 whole entry, looked up): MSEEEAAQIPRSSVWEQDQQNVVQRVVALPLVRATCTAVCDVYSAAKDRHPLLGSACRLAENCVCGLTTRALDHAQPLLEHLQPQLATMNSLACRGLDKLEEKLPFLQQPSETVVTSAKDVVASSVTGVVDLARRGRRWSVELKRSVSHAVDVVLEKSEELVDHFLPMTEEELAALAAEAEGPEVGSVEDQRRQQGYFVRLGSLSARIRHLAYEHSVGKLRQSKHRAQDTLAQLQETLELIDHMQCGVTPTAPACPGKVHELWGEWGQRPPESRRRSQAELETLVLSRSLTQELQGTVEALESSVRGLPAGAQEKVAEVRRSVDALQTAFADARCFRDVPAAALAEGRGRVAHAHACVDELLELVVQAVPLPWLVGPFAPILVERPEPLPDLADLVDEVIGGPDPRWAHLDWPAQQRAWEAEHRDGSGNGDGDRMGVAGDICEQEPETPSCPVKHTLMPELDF
Sequence (Q8WTS1 whole entry, looked up): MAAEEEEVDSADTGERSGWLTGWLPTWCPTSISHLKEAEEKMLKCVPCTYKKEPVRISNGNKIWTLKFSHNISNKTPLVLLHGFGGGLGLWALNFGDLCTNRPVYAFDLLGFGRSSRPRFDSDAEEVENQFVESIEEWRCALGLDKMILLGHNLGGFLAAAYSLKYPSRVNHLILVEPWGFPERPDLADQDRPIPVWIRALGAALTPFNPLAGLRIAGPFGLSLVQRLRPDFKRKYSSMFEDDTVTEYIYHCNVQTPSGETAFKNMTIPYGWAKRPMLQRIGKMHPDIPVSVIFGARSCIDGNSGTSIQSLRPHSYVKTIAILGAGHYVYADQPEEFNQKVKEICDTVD

| Structure (SMILES) | inhibition |
| --- | --- |
| O=[N+]([O-])c1ccc(N=NNc2ccc([N+](=O)[O-])cc2)cc1 | -4.36% |
| O=C(O)CC(SCC(=O)Nc1ccc(Br)cc1)C(=O)O (stereo not given) | 0.5% |
| O=C(c1cc(C2CCCCN2S(=O)(=O)c2ccccc2)on1)N1CCOCC1 (stereo not given) | 3.58% |
| COc1ccc(C(=O)COC(=O)CN2C(=O)C3CC=CCC3C2=O)c(OC)c1 (stereo not given) | -4.32% |
| Nc1cccc(OCCCCCOc2cccc(N)c2)c1 | 68.8% (active) |
| Cc1ccc(NNC(=O)c2cccs2)cc1Cl | 0.05% |
| Cc1ccnc(NC(=O)CCC(=O)N(CC(=O)NCCc2ccccc2)Cc2cccs2)c1 | 1.17% |
| O=C(CC(=O)c1cccnc1)c1ccccc1 | -23.9% |
| CCc1ccc(NC(=O)CSc2nnc(-c3cnccn3)n2Cc2ccco2)cc1 | 23.2% (active) |
| Cc1nnnn1/C(=C\c1ccccc1)C(=O)OCC(=O)N1CC2(C)CC1CC(C)(C)C2 (stereo not given) | 38.6% (active) |
| O=C1C(Cl)=C(Oc2ccccc2)C(=O)c2ccccc21 | 84.3% (active) |
| CS(=O)(=O)N1CCCCC1c1cc(C(=O)NCc2ccccc2)no1 (stereo not given) | -1.92% |
| COc1cc(OC)cc(C(=O)NNC(=O)CNC(=O)c2ccc(Br)o2)c1 | 1.69% |
| O=C(CNc1ccc(F)cc1F)NC(=O)NCc1ccco1 | -0.2% |
| O=C(N[C@H]1C/C=C\C(c2cccc(F)c2)N(Cc2ccccc2)C(=O)C1)OCC1c2ccccc2-c2ccccc21 (stereo not given in full) | -1.93% |
| CCc1nc(C)cn1S(=O)(=O)c1cc([N+](=O)[O-])ccc1Cl | 4.39% |
| COC(=O)[C@@]1(Cc2ccc(F)cc2)[C@H]2c3cc(C(=O)N4CCCC4)n(C[C@H](O)CO)c3C[C@H]2CN1C(=O)c1ccccc1 | 6.42% |
| Cc1nc([N+](=O)[O-])nn1C12CC3CC(CC(Br)(C3)C1)C2 | -11.4% |
| Cc1ccsc1C(=O)NC1CCCCC1C (stereo not given) | 4.79% |
| CCN1CCN(C(=O)Cn2nc(C)n3c(cc4c(OC)cccc43)c2=O)CC1 | 0.48% |
| CC1(Oc2cccc(F)c2)CCN(Cc2ccccc2OC(F)F)C1 (stereo not given) | -9.44% |
| O=C(NCC(=O)N(Cc1cccs1)C(C(=O)NC1CCCCC1)c1ccco1)c1cccs1 (stereo not given) | -12.1% |
| Cc1ccc(NC(=O)c2cc(-c3ccc(C)o3)nc3ccccc23)nc1 | 29% (active) |

| Structure (SMILES) | inhibition |
| --- | --- |
| O=C(OCc1cc(Cl)ccc1OC(F)F)c1cccnc1 | 4.48% |
| COc1ccc(/C(O)=C2/C(=O)C(=O)N(c3nc(C)c(C)s3)C2c2ccco2)cc1 (stereo not given) | 6.99% |
| O=C(Nc1ccccc1)c1nnsc1S(=O)(=O)c1ccc(Cl)cc1 | 58.3% (active) |
| Cc1ccnc(NC(=O)CCC(=O)N(CC(=O)NCc2ccccc2)Cc2ccco2)c1 | 1.15% |
| CCOC(=O)C(Cc1ccc(N)cc1)N1C(=O)c2ccccc2C1=O (stereo not given) | -1% |
| COc1ccc2c(c1)c(=Cc1ccc(N(C)C)cc1)c1cc(-c3ccccc3)[n+](C)n12 | 30.2% (active) |
| COC(=O)Nc1ccc(S(=O)(=O)N(C)CC(F)(F)C(F)F)cc1 | 4.74% |
| OCCCC1CCCCN1Cc1nc(Cc2ccccc2Cl)no1 (stereo not given) | 0.62% |
| Cc1cccc(CS(=O)(=O)c2ncc(Cl)c(C(=O)Nc3ccc(F)cc3)n2)c1 | 53.6% (active) |
| COc1ccccc1C(=O)C(O)c1ccccc1OC (stereo not given) | 4.01% |
| CSc1nnc(NC(=O)c2nc(S(=O)(=O)Cc3ccc(C)cc3)ncc2Cl)s1 | 32.5% (active) |
| COc1ccc(/C=C/C(=O)NC(=S)N2CCCC(C(N)=O)C2)cc1 (stereo not given) | -2.44% |
| COc1ccc(/C(O)=C2\C(=O)C(=O)N(Cc3ccco3)C2c2ccc(OC)cc2OC)cc1 (stereo not given) | 28.9% (active) |
| CCC(O)C1CCN(Cc2cn(-c3ccc(OC)cc3)nc2-c2cccc(F)c2)CC1 (stereo not given) | 8.4% |
| CC(=O)c1c(C)n(-c2ccc(N(C)C)cc2)c2ccc(OCC(N)=O)cc12 | -5.31% |
| CC(C)NC(=S)N1CCN(S(C)(=O)=O)CC1 | -5.54% |
| COc1ccc2sc(-c3ccccc3OC)c(-c3ccc(OCCN4CCCC4)cc3)c2c1 | 25.4% (active) |
| CCCCN(CCCC)CCNC(=O)CN1C(=O)COc2ccc(S(=O)(=O)N3CCOCC3)cc21 | -1.64% |
| COc1cccc(N2CC(NS(=O)(=O)c3cccs3)CC2=O)c1 (stereo not given) | 0.8% |
| C/C(=N\NS(=O)(=O)c1ccc(Cl)cc1)c1ccc(NC(=O)c2ccco2)cc1 | -4.17% |
| O=C(Nc1n[nH]c(C(F)(F)F)n1)c1cccs1 | 3.2% |
| Cn1sc(=O)c2cc(S(=O)(=O)NC3CC3)ccc21 | 43.1% (active) |
| O=C(Cn1cc(C(=O)C2CC2)c2ccccc21)Nc1ccccc1Cl | -0.4% |

| Structure (SMILES) | inhibition |
| --- | --- |
| C#CCOCCOCCOCCNc1nc(N2CCN(C(=O)C([C@@H](C)O)n3cc([C@@H](N)CCCCN)nn3)CC2)nc(N2CCN(C(=O)[C@H](CCCCN)n3cc(CN)nn3)CC2)n1 (stereo not given in full) | 8.85% |
| COc1ccc(CCNC(=O)Nc2ccc3c(c2)c(=O)n(C)n3C)cc1OC | 3.03% |
| CCOC(=O)Cc1csc(NC(=O)CSc2nnc(-c3cccnc3)n2Cc2ccco2)n1 | 5.88% |
| COC(=O)[C@@H]1CCCN1C(=O)c1cc(COc2cccc3cccnc23)on1 | -0.57% |
| O=Cc1ccc(OCc2cn3ccccc3n2)cc1 | -8.56% |
| CC(=O)Nc1ccc(NC(=O)CC2CCCC2)cc1 | 1.52% |
| O=C(NNS(=O)(=O)c1ccc(F)cc1)c1cnccn1 | -1.88% |
| C[C@@H]1C[C@@H]2O[C@H]2/C=C\C=C\C(=O)Cc2c(Cl)c(O)cc(O)c2C(=O)O1 | 27.7% (active) |
| Cc1cc2nc(-c3ccc(F)cc3)c(Cc3ccsc3)n2c(C)c1Br | -2.1% |
| O=C(COc1ccc(S(=O)(=O)N2CCCCC2)cc1)NCc1ccccn1 | -0.42% |
| COC(=O)[C@@H]1C[C@@]2(O)[C@H](O)[C@H](O)[C@H](O)C[C@H]2N1Cc1ccc(C(C)(C)C)cc1 | 6.53% |
| Cc1cccc(C(=O)Nc2ccc(Oc3cnccn3)cc2)c1 | 3.4% |
| CCN1CCN(C(=O)C2CCCN(S(=O)(=O)c3ccc(OC)c(OC)c3)C2)CC1 (stereo not given) | 7.45% |
| CC(=O)NC1=NN(C(C)=O)C(C)(CCS(=O)(=O)c2ccc(Cl)c(Cl)c2)S1 (stereo not given) | 2.36% |
| COc1ccc(C(=O)C2CCCN(C(=O)c3cc4nc(C)cc(C)n4n3)C2)cc1F (stereo not given) | 0.49% |
| CCCCOC(=O)CNc1nnc(SCC(=O)OCC)[nH]c1=O | 55.4% (active) |
| Cc1nc2sc(C(c3ccco3)N3CCC4(CC3)OCCO4)c(O)n2n1 (stereo not given) | 22.7% (active) |
| NC(=O)C1CCN(C(=O)c2ccc(-c3ccccc3)cc2)CC1 | 5.48% |
| Cc1ccc(C2=NN(C(=O)CSc3nc(N)cc(N)n3)C(c3ccco3)C2)cc1 (stereo not given) | 12.7% |
| Cn1c(=S)sc2ccc3ccccc3c21 | 1.97% |
| CCOc1cc(C(=O)O)ccc1OCCOc1ccccc1 | -0.9% |
| CCCOC1CCCN(C(=O)c2cc(COc3cncc(Cl)c3)on2)C1 (stereo not given) | 1.32% |
| O=C1CC[C@@H](C(=O)N2CSC[C@@H]2C(=O)Nc2ccc(C(F)(F)F)cc2)N1 | -0.42% |

| Structure (SMILES) | inhibition |
| --- | --- |
| COc1ccc(CN(C)Cc2nc3cc(OC)c(OC)cc3c(=O)[nH]2)c(OC)c1 | 3.55% |
| CN1CCC(=O)N([C@H](CO)Cc2ccccc2)CC1 | -5.42% |
| CCc1nnc(NC(=O)c2ccco2)s1 | 3.45% |
| COc1cccc(C2CC(c3ccccc3)=NN2S(=O)(=O)c2ccccc2)c1OC (stereo not given) | -7.74% |
| CCOC(=O)c1cccc(NC(=O)CCc2nnc3ccc(N4CCOCC4)nn23)c1 | -2.37% |
| Cc1[nH]c2ccccc2c1C(=O)C(C)Sc1nnc(C2CC2)o1 (stereo not given) | -5.93% |
| CCCOc1ccc(C(=O)C(CCC(CNCC)C(=O)c2ccc(OCCC)cc2)CNCC)cc1 (stereo not given) | 34.9% (active) |
| COC(=O)Cc1ccc(OC(=O)C2CCN(S(=O)(=O)c3ccc(OC)c(OC)c3)CC2)cc1 | 4.12% |
| Cc1nc(-c2ccccc2)sc1-c1nc(-c2ccccc2)ncc1S(=O)(=O)c1ccccc1 | 2.52% |
| Cc1ccc(S(=O)(=O)Cn2nnnc2CN2CCN(Cc3ccc4c(c3)OCO4)CC2)cc1 | -0.76% |
| Cc1ccc2[nH]c(=O)c(CC=C(Cl)Cl)c(C)c2c1 | 1.26% |
| CSc1ccccc1OCc1cc(C(=O)N2C[C@H]3CC[C@H]2C3)no1 | -0.37% |
| O=c1cc(O)c(-c2cccc(C(F)(F)F)c2)c(Cl)[nH]1 | 1.03% |
| O=C(Cn1ncc(N2CCCC2)c(Br)c1=O)c1ccc(Cl)cc1 | 3.08% |
| COc1ccc(-n2cc(CN(C)Cc3n[nH]c(=O)[nH]3)c(-c3cccc(F)c3)n2)cc1 | 7.9% |
| CC1=CC(C)(C)Nc2ccc(OC(=O)CN3C(=O)C4CCCCC4C3=O)cc21 (stereo not given) | 75% (active) |
| C/C(=N\NC(=O)c1ccc(C)cc1)C1C(=O)c2ccccc2C1=O | 5.2% |
| Cc1ccccc1CN1C[C@@H]2C[C@@H](c3cn(C)nc3-c3ccccc3)N3CCC[C@@]23C1=O | 22.1% (active) |
| CC(=O)Nc1ccc(C=CC(=O)c2ccc([N+](=O)[O-])cc2)cc1 | 27.1% (active) |
| Cc1cc(C)nc(SCc2nnc(SCC(=O)Nc3ncc(C)s3)n2Cc2ccco2)n1 | 19.3% |
| Oc1ccc2ccccc2c1N=Nc1nccs1 | 22.1% (active) |
